Reference: PubChem BioAssay AID720579 (National Center for Advancing Translational Sciences (NCATS), 2013)
The campaign covered roughly 310,000 compounds. About 1,900 (0.61%) were called active. Inconclusive results (about 8%) are left out. The sample holds actives, similar compounds and a random draw of the others, so the mix is not that of the screen. Unmarked numbers belong to inactive results. Calls come from the whole dose curve; tested in A549 cells.

Test: qHTS for Stage-Specific Inhibitors of Vaccinia Orthopoxvirus: mCherry Reporter Primary qHTS; note: nearly all actives have a fitted effect of over 35% in size
Conditions: Vaccinia virus mCherry reporter infection, fluorescence; series mostly up to 36.5 µM; activity change, negative = inhibition: at the top concentration
% is set by controls: 0 for no effect and ±100 for the full control effect; potency is the fitted concentration of half-maximal effect.

Compound	Potency	activity change, negative = inhibition [%]	outcome
Cc1nc2ccccc2cc1C(=O)N/N=C/c1ccc([N+](=O)[O-])cc1		-9.06	
O=C(N/N=C/c1ccc2c(c1)OCO2)c1ccc(Cn2cc([N+](=O)[O-])cn2)o1		-29.5	
CC(C)Oc1c(Br)cc(Br)cc1/C=N/NC(N)=S	3.98 µM (active)		
COc1cccc(-c2nc(Nc3ccncc3)c3ccccc3n2)c1		11.8	
CC(=O)c1ccc(-c2cnc3c(NC=O)cc(-c4cccc(NS(C)(=O)=O)c4)cn23)cc1	11.2 µM (active)		
O=[N+]([O-])c1ccc(/C=C/c2ccc3cccnc3c2)cc1		36.9	
C=C1C([C@@]2(C)C(OC(C)=O)CC(=O)O[C@@](C)(COC(C)=O)C2CC(=O)OC)C(OC=O)C(OC(=O)C(O)C(C)CC)[C@]2(C)C(c3ccoc3)CC(=O)C12O (stereo partly drawn)	2 µM (active)		
CCOc1ccc(-n2c(O)c(/C=N/Nc3nc(C)cc(C)n3)c3ccccc3c2=O)cc1		3.78	
CC1=C(C(=O)N2CCOCC2)CC(CC(=O)NCC2CCCCC2)C(=O)N1Cc1ccc(F)cc1 (stereo not drawn)		-20.7	
CN(CC(=O)O)C(=O)c1ccccc1		-12.1	
Fc1ccc(-c2nnc(CSc3nnc(-c4ccc5c(c4)OCO5)o3)o2)cc1	28.2 µM (active)		
Cc1ccc(-n2c(SCC(=O)N3c4ccccc4Sc4ccccc43)nnc2-c2ccncc2)cc1		-4.9	
Nc1nc(SCc2ccc([N+](=O)[O-])cc2)c2ncn(C3OC(CO)C(O)C3O)c2n1 (stereo not drawn)		-29.7	
c1ccc(-c2nccc(-c3ccc(-n4cnc5ccccc54)cc3)n2)nc1	11.2 µM (active)		
CCCCCCCCN1C(=O)[C@H](CC(=O)NCC23CC4CC(CC(C4)C2)C3)C[C@@]2(C(=O)OC)CCCCC=C12		8.61	
Cc1ccc(S(=O)(=O)N2CC3C(=O)C[C@@H](c4ccccc4Cl)N(S(=O)(=O)c4ccc(C)cc4)C3CC2c2ccccc2)cc1 (stereo partly drawn)		-0.55	
CCCCCNC(=O)C(c1ccc(OC)cc1)n1c(=O)c(-c2ccccc2)nc2ccccc21 (stereo not drawn)			inactive
COC(=O)[C@]12CCCCC=C1N(Cc1ccc3c(c1)OCO3)C(=O)[C@H](CC(=O)NCc1cccs1)C2		-23.1	
COCOCCn1cc(CN2CCS(=O)(=O)N(Cc3ccc(-c4ccc(OC)cc4)cc3)C(CC(C)C)C2=O)nn1 (stereo not drawn)		-13.6	
Cc1cn(COC/C=C/c2ccccc2)c(=O)[nH]c1=O			inactive
COc1ccc(C(=O)N2CCCCC2c2cc(C(=O)Nc3ccccc3)no2)cc1 (stereo not drawn)			inactive
COc1cc2nc(N3CCCN(C)CC3)nc(NC3CC3)c2cc1OC		-9.78	
Brc1cccc[n+]1Cc1cccc(C[n+]2ccccc2Br)c1		31.5	
COc1ccc(C(O)c2nc(-c3ccc4c(c3)OCO4)cs2)cc1 (stereo not drawn)			inactive
CCN(CC)c1ccc(/C=N/Nc2nc(C)cc(C)n2)c(O)c1	2.51 µM (active)		

Compound	Potency	activity change, negative = inhibition [%]	outcome
CCCCC[C@@H]1C=C(C(=O)OCC)[C@H](c2ccccc2)N1S(=O)(=O)c1ccc(C)cc1		5.26	
COc1ccc(C(C(=O)Nc2c(C)cccc2C)N2CCN(c3ccc(C)cc3)CC2)cc1 (stereo not drawn)		-24.2	
COc1ccc(NS(=O)(=O)c2ccc3oc(SCC(N)=O)nc3c2)cc1	3.55 µM (active)		
CCOC(=O)[C@]12CCCC=C1N(CCC1=CCCCC1)C(=O)[C@H](CC(=O)NCCCOC)C2			inactive
CC(C)(C)NCC(O)COc1cccc2[nH]c(=O)[nH]c12 (stereo not drawn)			inactive
c1ccc2sc(NN=C3CCCC3)nc2c1		-13.5	
c1cncc(CNCCc2c[nH]c3ccccc23)c1		-26.3	
FC(F)(F)c1cccc(N/N=C/c2ccccc2)c1		-17.6	
CC=CCn1c(SCCCc2ccccc2)nc2c1c(=O)[nH]c(=O)n2C		3.79	
CCCNC(=O)C1(C)CCN(Cc2ccc(Cl)c(Cl)c2)C1 (stereo not drawn)		10.3	
CCCc1c(-c2ccccc2F)ncn1Cc1ccccc1OC		-20	
COc1ccc(CC2c3cc(OC)c(OC)cc3CC[N+]2(C)CCC(=O)OCCCCCOC(=O)CC[N+]2(C)CCc3cc(OC)c(OC)cc3C2Cc2ccc(OC)c(OC)c2)cc1OC (stereo not drawn)	15.8 µM (active)		
CC(C)N1CCc2c(sc(NC(=O)Cc3ccccc3)c2C#N)C1		-27	
CN(N=O)c1ccc(C=C2c3ccccc3-c3ccccc32)cc1		-18.4	
NC(=S)NN=C1CCCC(C(F)(F)F)C1 (stereo not drawn)	10 µM (active)		
COc1ccc(C(=O)C(OP(=O)(OC)OC)c2ccccc2OC)cc1 (stereo not drawn)		-25.3	
COc1ccc(Cl)cc1NC(=O)CN(C)C(=O)c1cn(-c2ccccc2)nc1-c1cccs1		-28.8	
C=CC(=O)Nc1ccc(Nc2ccnc(Nc3ccc(N4CCN(C)CC4)cc3)n2)cc1	5.01 µM (active)		
O=C(Nc1cccc2ccccc12)c1[nH]c(-c2ccccc2)c2c1C(=O)N(C1CC1)C2=O		-11.3	
Cc1ccc(SCc2c(C(=O)N/N=C/C3CC=CCC3)nnn2-c2nonc2N)cc1 (stereo not drawn)		-18.1	
CC(C)NC(=O)C1(C)CCCCCN1C(=O)c1ccc(-c2ccccc2)cc1 (stereo not drawn)			inactive
O=C(c1cnn2c1NC(=C1CC1)C=C2C(F)F)N1CCc2ccccc2C1		-18.9	
CCc1nc2ccc(C(=O)NC3CCN(Cc4ccccc4)CC3)cn2c1N(CC)CCOC		28.2	
O=C(CCCO)N/N=C/c1cc(Br)ccc1O		-8.6	
Cc1cc(Br)cn2c(Cc3ccsc3)c(-c3ccc(C#N)cc3)nc12		17.8	

Compound	Potency	activity change, negative = inhibition [%]	outcome
O=C(OCC#CCSc1nnc(-c2ccncc2)o1)c1sc2ccccc2c1Cl	inactive		
CCOC(=O)[C@]12CCCC=C1N(Cc1ccc(Cl)cc1Cl)C(=O)[C@H](CC(=O)N1CCCCC1)C2			inactive
CCCCCCCCN1C(=O)[C@H](CC(=O)NCc2cccc3ccccc23)C[C@@]2(C(=O)OC)CCCCC=C12		-22.5	
CC(O)(c1cccc(F)c1)c1nc(-c2ccc3c(c2)OCO3)cs1 (stereo not drawn)		6.58	
CC1(Oc2cccc(F)c2)CCN(Cc2ccccc2OC(F)F)C1 (stereo not drawn)		-7.02	
CCc1nc2c(OCc3ccc(C(=O)OC)cc3)cccn2c1N(C)C(=O)C(C)C			inactive
CC(=O)NCCNC(=O)c1cc(-c2cccc3ccccc23)nc2ccccc12		-12.7	
N#Cc1cccc(NC(=O)c2cc(C3CCCCN3C(=O)CCc3ccccc3)on2)c1 (stereo not drawn)		1.36	
CCN1CCCC1CNC(=O)c1ccc2c(c1)NC(=O)/C(=C\c1ccccc1F)S2 (stereo not drawn)			inactive
COc1ccc2c(c1)Cc1sc(NC(=O)c3ccccc3Br)nc1-2	11.2 µM (active)		
CC(C)Sc1nc(N)nc2c1ncn2C1OC(CO)C(O)C1O (stereo not drawn)		-9.34	
COc1ccc2sc(-c3ccc(S(C)(=O)=O)cc3)c(C#Cc3cncn3C)c2c1		-22.7	
Cc1ncc(CO)c(/C=N/NC(=O)c2cccc(S(=O)(=O)N3CCCC3)c2)c1O		-12.6	
CC(=O)Nc1cccc(-c2cc(NC(C)=O)c3ncc(-c4ccccc4)n3c2)c1		12	
CSc1nc(Nc2ccc(F)cc2)cc(-c2ccccc2)n1		-19	
CCc1nc2c(OCc3ccccc3)cccn2c1N(C)C(=O)c1ccco1		-10.6	
O=C(NCc1cccc(C(F)(F)F)c1)c1ccc2sc(COCCO)nc2c1		21.2	
O=C(Cc1c(F)cccc1Cl)Nc1ncc([N+](=O)[O-])s1		-7.45	
COC(=O)N/N=C/c1ccc(/C=N/NC(=O)OC)cc1		-8.87	
CN(C)C1=C2C=CC=CC2/C(=C2/C=Cc3ccccc32)C=C1 (stereo not drawn)		-12.9	
OC(c1ccccc1)c1nc(-c2cnc3ccccc3c2)cs1 (stereo not drawn)			inactive
O=[N+]([O-])c1ccc(F)cc1Oc1nc(-c2cccnc2)nc2ccccc12	3.55 µM (active)		
CCN(CC)c1ccc(/C=C/c2c(C)cnc3ccc(C)cc23)cc1		-7.34	
O=C(CCCN1C(=O)/C(=C/c2cccs2)SC1=S)Nc1ccc(O)cc1	10 µM (active)		
CSc1ccc(CN2CCC2(C)C(=O)Nc2ccc(C)c(O)c2)cc1 (stereo not drawn)		-10.1	

Compound	Potency	activity change, negative = inhibition [%]	outcome
O=C(C[C@H]1C[C@H](C(=O)N2CCOCC2)[C@@]2(CCC3CCCC3)c3[nH]c4ccc(Cl)cc4c3CCN2C1=O)NCc1ccco1	7.08 µM (active)		
[O-][n+]1onc2c1CCc1[nH]c(-c3ccccc3)nc1-2	15.8 µM (active)		
OCCC#Cc1ccc(N2C(c3ccsc3)=Cc3ccc(F)cc3C2c2c[nH]c3ccccc23)cc1 (stereo not drawn)		8.59	
COc1ccccc1CNc1nc(Nc2ccccc2Cl)c2sccc2n1		7.85	
COC(=O)c1ccc(NCc2cc(O)ccc2O)cc1	10 µM (active)		
CCN1CCN(c2ccc(/C=C/c3ccnc4ccccc34)cc2)CC1		8.12	
Cc1cc2ccccn2c1C(C[N+](=O)[O-])c1c(F)cccc1Cl (stereo not drawn)	10 µM (active)		
c1ccc(C(=NNc2nc3ccccc3s2)c2ccccn2)cc1	7.08 µM (active)		
CC1(C(=O)NS(=O)(=O)c2ccccc2)CCN1C(=O)C/C=C/c1ccccc1 (stereo not drawn)			inactive
CC(=O)c1cccc(-c2cnc3c(NC=O)cc(-c4cccc(C(=O)N(C)C)c4)cn23)c1		-29.9	
COc1cccc(NC(=O)Nc2ccc(F)cc2)c1		-29.6	
O=C(Nc1cc(Br)ccc1F)c1nc[nH]c1C(=O)NCc1ccccc1		-10.4	
Cc1cccc(NC(=O)COC(=O)c2ccccc2OCc2cccc(Br)c2)c1			inactive
Cc1[nH]c(=O)c(C(=O)/C=C/c2ccccc2)c2c1CCCC2	3.16 µM (active)		
Fc1cccc(Cc2c(-c3ccc(Cl)cc3)nc3ccc(Cl)cn23)c1		1.23	
O=C(COC(=O)COc1cc(Cl)c(Cl)cc1Cl)NC1CC1		-2.27	
COc1cccc(-c2cc(NC(C)=O)c3ncc(-c4cccc(C(C)=O)c4)n3c2)c1		4.33	
COc1ccc(-c2cc(C(=O)N/N=C/c3cccnc3)c3ccccc3n2)c(OC)c1		-10.7	
CCCn1c(=N)n(CC(=O)c2ccc(Cl)c(Cl)c2)c2ccccc21		-14.5	
OC(CBr)C[n+]1cccc2cc(Br)ccc21 (stereo not drawn)		-6.11	
COc1cccc(/C(C)=N/Nc2ncc(Cl)cc2Cl)c1			inactive
CCOc1ccc(C(=O)NC(C(=O)NCc2ccccn2)C(C)C)cc1 (stereo not drawn)		-1.03	
C/C=C/NNC(=O)Cc1ccc(OC)cc1	11.2 µM (active)		
